Among the data in PubChem BioAssay (NCATS) are Potency and viability (% of control) values, retold here.

SMILES strings stand for the structures. Results filed as inconclusive are left out. A number with no mark means an inactive call. Active and inactive are the calls of the source. Calls follow the shape of the dose curve; as a rule, active = well fitted cell-killing curve with a large enough effect; inconclusive = small, poorly fitted or top-dose-only effect, or effect the other way; inactive = no such curve, though single readings can be large or run the other way.

Assay [1] is described as follows: Viability qHTS for spleen associated tyrosine kinase inhibitor (SYKi) naive MV4-11 cells (AID 1963823). Also: nearly all actives have a fitted effect of over 40% in size. In a few lines: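 Viability of MV4-11 AML cells lacking prior SYK inhibitor exposure is scored by CellTiter-Glo luminescence following 72 hr compound incubation at 37 C, 5% CO2, seeded at 500 cells per well.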
(In general: qHTS replaces the single test concentration by a dilution series.)

Assay [2] is described as follows: Viability qHTS for spleen associated tyrosine kinase inhibitor (SYKi) drug resistant MV4-11 cells (AID 1963824). Also: nearly all actives have a fitted effect of over 35% in size. In a few lines: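 SYK-inhibitor-resistant MV4-11 AML cells were seeded at 500 per well onto compound and cultured 72 hours (37 °C, 5% CO2). CellTiter-Glo was then added, and after 10 min at room temperature, luminescence gave viability.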
Potency is read from the fitted curve at half-maximal effect.

Turning to `O=C1CN=C(c2ccccc2Cl)c2cc(Br)ccc2N1`, in assay [1], the Potency entry is “inactive”.

As to `CCOP(=O)(OCC)Oc1ccc2c(C)cc(=O)oc2c1`, the Potency result in assay [1] is “inactive”.

Turning to `S=C(NC1CCCCC1)N1CCC(c2cnc[nH]2)CC1`, the Potency result in assay [1] is “inactive”.

As to `C/C=C(\C)C(=O)OC1CC2C(C)(C)OC(=O)CC(OC(C)=O)C2(C)C2CC(OC(=O)C(C)C)C3(C)C(c4ccoc4)CC4OC43C12C` (stereo not drawn), the Potency entry in assay [1] and in assay [2] was “inactive” each time.

On to `C/C=C(\C)C(O)C(C)/C=C(C)/C=C/C/C(C)=C/Cc1nc(OC)c(OC)c(O[C@@H]2O[C@@H](C)[C@H](O)[C@@H](O)[C@H]2O)c1C` (stereo partly drawn), for which the Potency in assay [1] was 0.1 µM (active).

`C[C@H]1CCC[C@H](O)CCC/C=C/c2cc(O)cc(O)c2C(=O)O1`: the Potency in assay [1] is 7.31 µM (active); in assay [2], 9.2 µM (active).

`C[C@]12CC[C@H](O)C[C@H]1CC[C@@H]1[C@@H]2[C@H](O)C(=O)[C@]2(C)[C@@H](c3ccc(=O)oc3)CC[C@]12O`: the Potency in assay [1] was 0.0103 µM (active).

For the compound `CCCCCOc1cc2c(cc1-c1cc(/C=C/C(=O)O)ccc1O)C(C)(C)CCC2(C)C`, the values for the Potency in assay [1] and in assay [2] were 20.6 µM (active) and 23.1 µM (active), respectively.

Consider `C[C@H]1O[C@@H](n2cnc3c(N)ncnc32)C[C@@H]1O`, for which the Potency result in assay [1] is “inactive”.

In the case of `C[C@H]1C(=O)O[C@H]2[C@H](O)[C@]34C5OC(=O)[C@]3(O[C@@H]3OC(=O)[C@H](O)C34[C@H](C(C)(C)C)[C@H]5O)C12O` (stereo partly drawn), the Potency entry in assay [1] and in assay [2] was “inactive” each time.

As to `CC1CCCC(O)CC(=O)Cc2cc(O)cc(O)c2C(=O)O1` (stereo not drawn), the Potency result in assay [1] and in assay [2] was “inactive” in each case.

For the compound `Cc1ncsc1CCCl`, the Potency result in assay [1] and in assay [2] was “inactive” throughout.

Take `CCC(C)/C=C(C)/C=C/C1=CC2=C(Cl)C(=O)C(C)(OC(C)=O)C(=O)C2=CO1` (stereo not drawn): the Potency result in assay [1] was “inactive”. In addition, in assay [2], the Potency is 8.05 µM (active).

For the compound `CN1C[C@@H]2CN(c3ccc(-c4ccccc4)nn3)C[C@@H]2C1`, the Potency result in assay [1] is “inactive”. In assay [2], the Potency is 0.58 µM (active).

For `COC(=O)C12C(=O)C(C)(O)C(=O)C1(C)C(C)=CC1C34CCC(OC3=O)C(C)(C)C4CCC12C` (stereo not drawn), the Potency entry in assay [1] is “inactive”.

Consider `C[C@]12C/C(=C/O)C(=O)C[C@@H]1CC[C@@H]1[C@@H]2CC[C@@]2(C)[C@H]1CC[C@]2(C)O`, for which the Potency in assay [1] is 18.8 µM (active).

Regarding `CCCSP(=O)(OCC)SCCC`, the Potency in assay [1] was 0.016 µM (active).

`COC1CC(OC2CCC3(C)C(CCC4C3CCC3(C)C(C5=CC(=O)OC5)C(OC(C)=O)CC43O)C2)OC(C)C1OC1OC(CO)C(O)C(O)C1O` (stereo not drawn): the Potency is 0.769 µM (active) in assay [1] and 0.485 µM (active) in assay [2].

With `CC(=O)O[C@@H]1CC2C(C)(C)C(=O)C=C[C@]2(C)C2CC[C@]3(C)C(=CC(=O)O[C@H]3c3ccoc3)[C@@]21C` (stereo partly drawn), the Potency in assay [1] is 11.6 µM (active); in assay [2], 13 µM (active).

With `CC(C)(NC(=O)[C@@H](N)Cc1ccc(O)cc1)C(=O)N[C@@H](Cc1cc2ccccc2[nH]1)C(=O)N[C@@H](Cc1ccccc1)C(=O)O`, in assay [1], the Potency was 3.35 µM (active).

With `CN1CCc2cc3c(cc2C1C1OC(=O)c2c1ccc1c2OCO1)OCO3` (stereo not drawn), the Potency entry in assay [1] and in assay [2] was “inactive” in each case.

`CC1CCCC(O)CCC/C=C/c2cc(O)cc(O)c2C(=O)O1` (stereo not drawn): in assay [1], the Potency is 14.3 µM (active).

Consider `CC[C@H](C)[C@@H]([C@@H](CC(=O)N1CCC[C@H]1[C@H](OC)[C@@H](C)C(=O)N[C@@H](Cc1ccccc1)c1nccs1)OC)N(C)C(=O)[C@@H](NC(=O)C(C)(C)N)C(C)C`, for which the Potency result in assay [1] and in assay [2] was “inactive” in each case.

Turning to `CC12CCC3C(CCC4(O)CC(O)CCC34C=O)C1(O)CCC2C1=CC(=O)OC1` (stereo not drawn), the results for the Potency in assay [1] and in assay [2] were 0.366 µM (active) and 0.231 µM (active), respectively.

Regarding `CC1=CC(=O)[C@@H](O)[C@]2(C)C3[C@@H](O)[C@@H]4OC(=O)[C@@H]([C@H]4C)[C@]3(C)C(=O)C[C@@H]12` (stereo partly drawn), the Potency in assay [1] is 0.904 µM (active); in assay [2], 1.01 µM (active).

Regarding `CCN1CC2(COC)C3[C@@H](OC)C4C1C3(C1C[C@]3(O)[C@H](OC(=O)c5ccccc5)C1[C@]4(OC(C)=O)[C@@H](O)[C@@H]3OC)[C@H](OC)C[C@H]2O` (stereo partly drawn), the Potency result in assay [1] and in assay [2] was “inactive” each time.

Regarding `Nc1ccn(C[C@@H](CO)OCP(=O)(O)O)c(=O)n1`, the viability (% of control) in assay [1] is 57.6% [at 9.25 µM].

For `CC(=O)O[C@H]1CN2CCC1CC2`, the Potency entry in assay [1] and in assay [2] was “inactive” throughout.

For the compound `C=C[C@H]1[C@H](O[C@@H]2O[C@H](CO)[C@@H](O)[C@H](O)[C@H]2O)OC=C2C(=O)OCC[C@H]21`, the Potency result in assay [1] and in assay [2] was “inactive” in each case.

Regarding `CC(C)[C@H]1OC(=O)[C@H](Cc2ccccc2)N(C)C(=O)[C@@H](C(C)C)OC(=O)[C@H](Cc2ccccc2)N(C)C(=O)[C@@H](C(C)C)OC(=O)[C@H](Cc2ccccc2)N(C)C1=O`, the Potency was 3.85 µM (active) in assay [1] and 5.44 µM (active) in assay [2].
